# Data published in the supplement of paper PMC10037445.
# Over roughly 2,900 compounds, “NF-kB SEAP reporter activity, fold change vs agonist alone” has its median near 0.99; the highest 2% begin near 2.6. The full list was thinned out, with the highest values kept by preference.
# Key:
# RAW-Dual [1] = experiment: NF-kB SEAP reporter activity, fold change vs agonist alone; higher = enhanced NF-kB activity
# Summary of the method: (§1)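 Library stock was pin-tooled at 50 nL into 384-well plates of RAW-Dual macrophages (50,000 cells/well, DMEM), followed 1 h later by a PRR agonist, and the cells were kept at 37 °C, 5% CO2. Supernatant collected after 20 hours was read for IRF by QuantiLuc luminescence and for NF-κB by QuantiBlue absorbance at 620 nm. Reporter activity is fold change over agonist-alone wells, and a well counted as cytotoxic when its IncuCyte confluency was below 70% of agonist controls in both mask sets.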
# RAW-Dual [2] = experiment: NF-kB SEAP reporter activity, fold change vs agonist alone; cytotoxicity flag (confluency mask): not cytotoxic; higher = enhanced NF-kB activity
# Summary of the method: as §1
# RAW-Dual [3] = experiment: NF-kB SEAP reporter activity, fold change vs agonist alone; cytotoxicity flag (confluency mask): cytotoxic (confluency <70% of control); higher = enhanced NF-kB activity
# Summary of the method: as §1
# [4] = library stock concentration (final ~1000-fold dilution): 10 mM, cytotoxicity flag (confluency mask): not cytotoxic, agonist: Imiquimod (TLR7) […]
# [5] = library stock concentration (final ~1000-fold dilution): 10 mM, cytotoxicity flag (confluency mask): not cytotoxic, agonist: MPLA (TLR4) […]
# [6] = agonist: ODN 1826 (TLR9) 0.5 ug/mL
# [7] = agonist: Pam2CSK4 (TLR2/6) 0.1 ug/mL
# [8] = agonist: Pam3CSK4 (TLR2/1) 0.1 ug/mL
# [9] = library stock concentration (final ~1000-fold dilution): 10 mM, cytotoxicity flag (confluency mask): cytotoxic (confluency <70% of control), agonist: Imiquimod (TLR7) […]
# [10] = library stock concentration (final ~1000-fold dilution): 10 mM, cytotoxicity flag (confluency mask): cytotoxic (confluency <70% of control), agonist: MPLA (TLR4) […]
smiles,measurement,setting,value
Cl.Nc1ccc(N=Nc2ccccc2)c(N)n1,NF-kB SEAP reporter activity,RAW-Dual [1]; [4],1.1
same,NF-kB SEAP reporter activity,RAW-Dual [1]; [5],1.08
Cl.Nc1ccc(N=Nc2ccccc2)c(N)n1 (library stock concentration (final ~1000-fold dilution): 10 mM),NF-kB SEAP reporter activity,RAW-Dual [2]; agonist: LPS (TLR4) 0.1 ug/mL,1.22
same,NF-kB SEAP reporter activity,RAW-Dual [2]; [6],0.928
same,NF-kB SEAP reporter activity,RAW-Dual [2]; [7],1.09
same,NF-kB SEAP reporter activity,RAW-Dual [2]; [8],0.933
Nc1nc(=O)n(C2CSC(CO)O2)cc1F (configuration not stated),NF-kB SEAP reporter activity,RAW-Dual [1]; [4],0.983
same,NF-kB SEAP reporter activity,RAW-Dual [1]; [5],1.14
Nc1nc(=O)n(C2CSC(CO)O2)cc1F (configuration not stated) (library stock concentration (final ~1000-fold dilution): 10 mM),NF-kB SEAP reporter activity,RAW-Dual [2]; agonist: LPS (TLR4) 0.1 ug/mL,0.99
same,NF-kB SEAP reporter activity,RAW-Dual [2]; [6],1.1
same,NF-kB SEAP reporter activity,RAW-Dual [2]; [7],1.1
same,NF-kB SEAP reporter activity,RAW-Dual [2]; [8],1.13
CCC(C)SSc1ncc[nH]1 (configuration not stated),NF-kB SEAP reporter activity,RAW-Dual [1]; [4],1.51
same,NF-kB SEAP reporter activity,RAW-Dual [1]; [5],1.85
CCC(C)SSc1ncc[nH]1 (configuration not stated) (library stock concentration (final ~1000-fold dilution): 10 mM),NF-kB SEAP reporter activity,RAW-Dual [2]; agonist: LPS (TLR4) 0.1 ug/mL,4.74
same,NF-kB SEAP reporter activity,RAW-Dual [2]; [6],2.67
same,NF-kB SEAP reporter activity,RAW-Dual [2]; [7],1.44
same,NF-kB SEAP reporter activity,RAW-Dual [2]; [8],2.7
Cc1[nH]c(/C=C2\C(=O)Nc3ccc(S(=O)(=O)Cc4c(Cl)cccc4Cl)cc32)c(C)c1C(=O)N1CCCC1CN1CCCC1 (configuration not stated) (library stock concentration (final ~1000-fold dilution): 10 mM),NF-kB SEAP reporter activity,RAW-Dual [3]; agonist: LPS (TLR4) 0.1 ug/mL,0.658
same,NF-kB SEAP reporter activity,RAW-Dual [3]; [6],1.39
same,NF-kB SEAP reporter activity,RAW-Dual [3]; [7],0.551
same,NF-kB SEAP reporter activity,RAW-Dual [3]; [8],0.886
Cc1[nH]c(/C=C2\C(=O)Nc3ccc(S(=O)(=O)Cc4c(Cl)cccc4Cl)cc32)c(C)c1C(=O)N1CCCC1CN1CCCC1 (configuration not stated),NF-kB SEAP reporter activity,RAW-Dual [1]; [9],2.04
same,NF-kB SEAP reporter activity,RAW-Dual [1]; [10],1.3
CC(C)Oc1ccc(C(=O)NC(CNC(=O)CN(C)C)Cc2ccc(-c3cn4cccc(C(C)O)c4n3)cc2)cc1Cl (configuration not stated),NF-kB SEAP reporter activity,RAW-Dual [1]; [4],1.37
same,NF-kB SEAP reporter activity,RAW-Dual [1]; [5],1.39
CC(C)Oc1ccc(C(=O)NC(CNC(=O)CN(C)C)Cc2ccc(-c3cn4cccc(C(C)O)c4n3)cc2)cc1Cl (configuration not stated) (library stock concentration (final ~1000-fold dilution): 10 mM),NF-kB SEAP reporter activity,RAW-Dual [2]; agonist: LPS (TLR4) 0.1 ug/mL,0.934
same,NF-kB SEAP reporter activity,RAW-Dual [2]; [6],0.199
same,NF-kB SEAP reporter activity,RAW-Dual [2]; [7],1.02
same,NF-kB SEAP reporter activity,RAW-Dual [2]; [8],1.03
Nc1ncnc2c1c(I)cn2C1OC(CO)C(O)C1O (configuration not stated),NF-kB SEAP reporter activity,RAW-Dual [1]; [9],0.145
same,NF-kB SEAP reporter activity,RAW-Dual [1]; [10],0.26
Nc1ncnc2c1c(I)cn2C1OC(CO)C(O)C1O (configuration not stated) (library stock concentration (final ~1000-fold dilution): 10 mM),NF-kB SEAP reporter activity,RAW-Dual [3]; agonist: LPS (TLR4) 0.1 ug/mL,0.213
same,NF-kB SEAP reporter activity,RAW-Dual [3]; [6],0.195
same,NF-kB SEAP reporter activity,RAW-Dual [3]; [7],0.0844
same,NF-kB SEAP reporter activity,RAW-Dual [3]; [8],0.123
C=C1CCC(O)CC1=CC=C1CCCC2(C)C1CCC2C(C)CCCC(C)C (configuration not stated) (library stock concentration (final ~1000-fold dilution): 1 mM),NF-kB SEAP reporter activity,RAW-Dual [2]; agonist: LPS (TLR4) 0.1 ug/mL,0.593
same,NF-kB SEAP reporter activity,RAW-Dual [2]; [6],1.12
same,NF-kB SEAP reporter activity,RAW-Dual [2]; [7],1.12
same,NF-kB SEAP reporter activity,RAW-Dual [2]; [8],1.27
C=C1CCC(O)CC1=CC=C1CCCC2(C)C1CCC2C(C)CCCC(C)C (configuration not stated),NF-kB SEAP reporter activity,"RAW-Dual [1]; library stock concentration (final ~1000-fold dilution): 1 mM, cytotoxicity flag (confluency mask): not cytotoxic, agonist: Imiquimod (TLR7) […]",1.17
same,NF-kB SEAP reporter activity,"RAW-Dual [1]; library stock concentration (final ~1000-fold dilution): 1 mM, cytotoxicity flag (confluency mask): not cytotoxic, agonist: MPLA (TLR4) […]",0.651
O=C(O)CCN1C(=O)C(=Cc2ccc(-c3ccc([N+](=O)[O-])cc3)o2)SC1=S,NF-kB SEAP reporter activity,RAW-Dual [1]; [4],0.675
same,NF-kB SEAP reporter activity,RAW-Dual [1]; [5],0.731
O=C(O)CCN1C(=O)C(=Cc2ccc(-c3ccc([N+](=O)[O-])cc3)o2)SC1=S (library stock concentration (final ~1000-fold dilution): 10 mM),NF-kB SEAP reporter activity,RAW-Dual [2]; agonist: LPS (TLR4) 0.1 ug/mL,0.807
same,NF-kB SEAP reporter activity,RAW-Dual [2]; [6],0.649
same,NF-kB SEAP reporter activity,RAW-Dual [2]; [7],0.104
same,NF-kB SEAP reporter activity,RAW-Dual [2]; [8],0.296
COc1ccc(-c2ccc3c(N4CCOCC4)nc(N4CC(C)OC(C)C4)nc3n2)cc1CO (configuration not stated) (library stock concentration (final ~1000-fold dilution): 10 mM),NF-kB SEAP reporter activity,RAW-Dual [2]; agonist: LPS (TLR4) 0.1 ug/mL,0.793
same,NF-kB SEAP reporter activity,RAW-Dual [2]; [6],0.836
same,NF-kB SEAP reporter activity,RAW-Dual [2]; [7],0.365
same,NF-kB SEAP reporter activity,RAW-Dual [2]; [8],0.707
